Read-out in assay [1]: Protein phosphatase 2A (PPP2R4), PTPA (gene 5524)
As to the kind of experiment: LTEA_HepaRG_PPP2R4: Life Technologies and Expression Analysis (LTEA) Assay for Protein phosphatase 2A (PPP2R4) using HepaRG (AID 2283522). The note with it: mRNA level, 48 h; actives raise or lower the signal. An outline of the steps:
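Cells were plated, cultured 48 h, switched to serum-free induction medium, then dosed for 48 h (8 points, max 100 uM, 0.5% DMSO). RNA was isolated and PPP2R4 expression measured by TaqMan qRT-PCR.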

Read-out in assay [2]: solute carrier (SLC22A1), SLC22A1 (gene 6580)
As to the kind of experiment: LTEA_HepaRG_SLC22A1: Life Technologies and Expression Analysis (LTEA) Assay for solute carrier (SLC22A1) using HepaRG (AID 2283524). The note with it: mRNA level, 48 h; actives raise or lower the signal. An outline of the steps: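 qRT-PCR readout (TaqMan, Fluidigm arrays) of SLC22A1 transcript, normalized to three housekeeping genes; bidirectional curve fit relative to 0.5% DMSO vehicle. Differentiated human HepaRG cells, 48 h chemical exposure, top concentration 100 uM, half-log steps, eight points.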

Read-out in assay [3]: Pyruvate Dehydrogenase Kinase 4 (PDK4), PDK4 (gene 5166)
As to the kind of experiment: LTEA_HepaRG_PDK4: Life Technologies and Expression Analysis (LTEA) Assay for Pyruvate Dehydrogenase Kinase 4 (PDK4) using HepaRG (AID 2283525). The note with it: mRNA level, 48 h; actives raise or lower the signal. An outline of the steps:
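HepaRG (human liver line), 48 h chemical exposure, 8-pt half-log CRC top 100 uM, 0.5% DMSO vehicle, duplicates. Readout: TaqMan qRT-PCR of PDK4 mRNA, housekeeping-normalized; gain/loss fit relative to DMSO baseline.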

Read-out in assay [4]: NAD(P)H dehydrogenase [quinone] 1 (NQO1), NQO1 (gene 1728)
As to the kind of experiment: LTEA_HepaRG_NQO1: Life Technologies and Expression Analysis (LTEA) Assay for NAD(P)H dehydrogenase [quinone] 1 (NQO1) using HepaRG (AID 2283526). The note with it: mRNA level, 48 h; actives raise or lower the signal. The method, boiled down: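 Transcript induction or suppression is quantified by qRT-PCR in human HepaRG liver cells dosed for 48 hours. Eight half-log concentrations topping at 100 uM are used, with 0.5% DMSO as vehicle and baseline.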

Read-out in assay [5]: Nuclear factor erythroid 2-related factor 2 (Homo sapiens) (UniProt Q16236)
As to the kind of experiment: LTEA_HepaRG_NFE2L2: Life Technologies and Expression Analysis (LTEA) Assay for Nuclear factor erythroid 2-related factor 2 (NFE2L2) Transcription Factor using HepaRG (AID 2283527).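 As to outcome: TaqMan qRT-PCR transcript level normalised to ACTB GAPDH and POLR2A housekeeping genes.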 The note with it: mRNA level, 48 h; actives raise or lower the signal. An outline of the steps:
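HepaRG, 48 h dosing, 8-pt half-log series from 100 uM in 0.5% DMSO, duplicates. Read-out: NFE2L2 mRNA by qRT-PCR (ACTB/GAPDH/POLR2A normalization). Bidirectional curve fit vs DMSO baseline.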

Read-out in assay [6]: succinate dehydrogenase complex iron sulfur subunit B (SDHB), SDHB (gene 6390)
Nature of the assay: LTEA_HepaRG_SDHB: Life Technologies and Expression Analysis (LTEA) Assay for succinate dehydrogenase complex iron sulfur subunit B (SDHB) using HepaRG (AID 2283528). The note with it: mRNA level, 48 h; actives raise or lower the signal. An outline of the steps:
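Readout is SDHB transcript level by qRT-PCR, normalised to three housekeeping genes and fitted bidirectionally against 0.5% DMSO vehicle. Human HepaRG cells were treated for 48 h at up to 100 uM.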

Read-out in assay [7]: Signal transducer and activator of transcription 3 (Homo sapiens) (UniProt P40763)
Nature of the assay: LTEA_HepaRG_STAT3: Life Technologies and Expression Analysis (LTEA) Assay for Signal transducer and activator of transcription (STAT3) using HepaRG (AID 2283529). The note with it: mRNA level, 48 h; actives raise or lower the signal. An outline of the steps: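 HepaRG, 48 h exposure, 8-pt half-log series (top 100 uM), 0.5% DMSO vehicle, duplicates. Readout: STAT3 transcript by Fluidigm qRT-PCR, housekeeping-normalized; bidirectional fit vs DMSO baseline.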

Read-out in assay [8]: solute carrier (SLCO1B1), SLCO1B1 (gene 10599)
Nature of the assay: LTEA_HepaRG_SLCO1B1: Life Technologies and Expression Analysis (LTEA) Assay for solute carrier (SLCO1B1) using HepaRG (AID 2283530). The note with it: mRNA level, 48 h; actives raise or lower the signal. An outline of the steps: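 Differentiated human HepaRG cells, plated 48 h, switched to serum-free induction medium and exposed in duplicate for 48 h to 8 half-log concentrations (top 100 uM) in 0.5% DMSO. SLCO1B1 mRNA by TaqMan qRT-PCR, normalized to ACTB/GAPDH/POLR2A.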

Read-out in assay [9]: Transforming Growth Factor (TGFA), TGFA (gene 7039)
Nature of the assay: LTEA_HepaRG_TGFA: Life Technologies and Expression Analysis (LTEA) Assay for Transforming Growth Factor (TGFA) using HepaRG (AID 2283532). The note with it: mRNA level, 48 h; actives raise or lower the signal. An outline of the steps:
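qRT-PCR read-out of TGFA transcript, normalized to three housekeeping genes, fitted bidirectionally against 0.5% DMSO baseline. Human HepaRG cultures received chemicals for 48 h at eight half-log concentrations, top 100 uM.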

Read-out in assay [10]: Transforming Growth Factor (TGFB1), TGFB1 (gene 7040)
As to the kind of experiment: LTEA_HepaRG_TGFB1: Life Technologies and Expression Analysis (LTEA) Assay for Transforming Growth Factor (TGFB1) Transporter using HepaRG (AID 2283533). The note with it: mRNA level, 48 h; actives raise or lower the signal. The method, boiled down:
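Differentiated human HepaRG cells in serum-free induction medium were exposed in duplicate for 48 h to eight concentrations (top 100 uM, half-log steps, 0.5% DMSO). TGFB1 mRNA was quantified by qRT-PCR, normalized to ACTB, GAPDH, POLR2A, and fitted bidirectionally against DMSO.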

Read-out in assay [11]: TIMP1, TIMP1 (gene 7076)
As to the kind of experiment: LTEA_HepaRG_TIMP1: Life Technologies and Expression Analysis (LTEA) Assay for TIMP1 using HepaRG (AID 2283534). The note with it: mRNA level, 48 h; actives raise or lower the signal. An outline of the steps: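 Differentiated human HepaRG cells in serum-free induction medium were exposed 48 h to chemicals (8 half-log concentrations, top 100 uM, 0.5% DMSO). TIMP1 mRNA was quantified by TaqMan qRT-PCR, normalized to ACTB/GAPDH/POLR2A; bidirectional fit versus DMSO.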

Read-out in assay [12]: Thyroid Hormone Responsive (THRSP), THRSP (gene 7069)
As to the kind of experiment: LTEA_HepaRG_THRSP: Life Technologies and Expression Analysis (LTEA) Assay for Thyroid Hormone Responsive (THRSP) using HepaRG (AID 2283536). The note with it: mRNA level, 48 h; actives raise or lower the signal. The method, boiled down: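 qRT-PCR read-out (Fluidigm TaqMan), housekeeping-normalized (ACTB/GAPDH/POLR2A). HepaRG, 48 h chemical exposure, 8-pt half-log series from 100 uM in 0.5% DMSO, duplicates. Bidirectional curve fit vs 0.5% DMSO baseline.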

Read-out in assay [13]: UDP glucuronosyltransferase (UGT1A1), UGT1A1 (gene 54658)
As to the kind of experiment: LTEA_HepaRG_UGT1A1: Life Technologies and Expression Analysis (LTEA) Assay for UDP glucuronosyltransferase (UGT1A1) using HepaRG (AID 2283538). The note with it: mRNA level, 48 h; actives raise or lower the signal. The method, boiled down:
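Cells are plated, cultured 48 h, switched to serum-free induction medium, then dosed 48 h at eight concentrations (max 100 uM, 0.5% DMSO). RNA is isolated and UGT1A1 expression measured by qRT-PCR; changes versus DMSO are fitted in both directions.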

Assay [14] in a line: LTEA_HepaRG_LDH_cytotoxicity: Cytotoxicity Assessment in the Life Technologies and Expression Analysis (LTEA) Assay (AID 2283563; active = hit-call score of the fitted dose curve at least 0.9, where 1 is the maximum;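 as to AC50: LDH activity released into spent culture medium as a marker of cell death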). The method, boiled down: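 Differentiated human HepaRG cells, plated 48 h beforehand, were switched to serum-free induction medium and exposed for 48 h to eight half-log concentrations (top 100 uM) in 0.5% DMSO. LDH was measured in spent medium; activity was fitted relative to DMSO vehicle.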

Read-out in assay [15]: UDP glucuronosyltransferase (UGT1A6), UGT1A6 (gene 54578)
Nature of the assay: LTEA_HepaRG_UGT1A6: Life Technologies and Expression Analysis (LTEA) Assay for UDP glucuronosyltransferase (UGT1A6) using HepaRG (AID 2283539). The note with it: mRNA level, 48 h; actives raise or lower the signal. The method, boiled down: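 Human HepaRG cells were dosed for 48 h in serum-free induction medium with 0.5% DMSO vehicle, eight-point half-log series from 100 uM, in duplicate. UGT1A6 mRNA was measured by qRT-PCR, normalized to ACTB, GAPDH, POLR2A, and fitted bidirectionally against DMSO.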

Read-out in assay [16]: X-box binding protein 1 (XBP1), XBP1 (gene 7494)
As to the kind of experiment: LTEA_HepaRG_XBP1: Life Technologies and Expression Analysis (LTEA) Assay for X-box binding protein 1 (XBP1) using HepaRG (AID 2283540). The note with it: mRNA level, 48 h; actives raise or lower the signal. The method, boiled down:
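Differentiated human HepaRG cells in serum-free induction medium were exposed in duplicate for 48 h to eight half-log concentrations up to 100 uM in 0.5% DMSO. XBP1 mRNA was quantified by qRT-PCR, normalised to ACTB, GAPDH and POLR2A, with bidirectional fitting against DMSO.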

Read-out in assay [17]: Cellular tumor antigen p53 (Homo sapiens) (UniProt P04637)
As to the kind of experiment: LTEA_HepaRG_TP53: Life Technologies and Expression Analysis (LTEA) Assay for Tumor Protein P53 (TP53) using HepaRG (AID 2283537). The note with it: mRNA level, 48 h; actives raise or lower the signal. The method, boiled down: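 Read-out is TP53 transcript level by microfluidic qRT-PCR, normalised to three housekeeping genes and fitted bidirectionally against DMSO. Human HepaRG cells received compounds for 48 h, highest concentration 100 uM.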

Active and inactive are the calls of the source. The calls were made as follows, unless noted: active = hit-call score of the fitted dose curve at least 0.9, where 1 is the maximum; inactive = score below 0.9.

Signal transducer and activator of transcription 3 (Homo sapiens), sequence (P40763 whole entry, looked up): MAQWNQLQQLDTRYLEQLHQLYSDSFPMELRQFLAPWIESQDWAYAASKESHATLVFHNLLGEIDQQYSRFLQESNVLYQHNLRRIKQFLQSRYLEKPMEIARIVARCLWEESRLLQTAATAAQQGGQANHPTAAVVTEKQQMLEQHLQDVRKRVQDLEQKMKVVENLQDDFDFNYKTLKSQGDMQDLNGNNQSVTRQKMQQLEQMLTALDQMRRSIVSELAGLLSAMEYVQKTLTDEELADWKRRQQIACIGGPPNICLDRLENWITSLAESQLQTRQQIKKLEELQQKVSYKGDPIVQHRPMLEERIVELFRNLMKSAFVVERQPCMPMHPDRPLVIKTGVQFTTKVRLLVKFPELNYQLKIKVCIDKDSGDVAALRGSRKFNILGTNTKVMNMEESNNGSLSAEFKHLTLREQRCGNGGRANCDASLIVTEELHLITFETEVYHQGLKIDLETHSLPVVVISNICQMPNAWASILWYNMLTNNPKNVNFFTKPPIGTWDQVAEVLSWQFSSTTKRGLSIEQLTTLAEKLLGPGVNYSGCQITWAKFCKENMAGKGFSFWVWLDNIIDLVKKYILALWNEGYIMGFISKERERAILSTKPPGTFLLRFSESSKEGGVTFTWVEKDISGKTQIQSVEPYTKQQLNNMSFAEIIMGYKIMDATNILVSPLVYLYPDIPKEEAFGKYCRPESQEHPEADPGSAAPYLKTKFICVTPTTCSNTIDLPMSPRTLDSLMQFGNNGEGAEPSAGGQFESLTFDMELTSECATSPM
Nuclear factor erythroid 2-related factor 2 (Homo sapiens), sequence (Q16236 whole entry, looked up): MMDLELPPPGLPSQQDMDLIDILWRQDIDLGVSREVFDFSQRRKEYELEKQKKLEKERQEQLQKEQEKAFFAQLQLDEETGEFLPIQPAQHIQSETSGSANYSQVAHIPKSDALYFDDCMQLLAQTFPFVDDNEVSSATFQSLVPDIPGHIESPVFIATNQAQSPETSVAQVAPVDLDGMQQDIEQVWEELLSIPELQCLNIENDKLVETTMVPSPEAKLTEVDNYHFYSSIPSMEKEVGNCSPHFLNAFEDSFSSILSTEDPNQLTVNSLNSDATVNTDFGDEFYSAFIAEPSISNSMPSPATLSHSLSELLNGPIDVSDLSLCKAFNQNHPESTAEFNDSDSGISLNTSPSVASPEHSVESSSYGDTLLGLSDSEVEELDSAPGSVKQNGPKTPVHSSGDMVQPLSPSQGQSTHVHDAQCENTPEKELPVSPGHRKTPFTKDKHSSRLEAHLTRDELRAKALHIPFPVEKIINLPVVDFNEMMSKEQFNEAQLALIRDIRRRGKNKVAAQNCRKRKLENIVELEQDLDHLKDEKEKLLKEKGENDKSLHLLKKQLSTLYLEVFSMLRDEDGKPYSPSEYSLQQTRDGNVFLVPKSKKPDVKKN
Cellular tumor antigen p53 (Homo sapiens), sequence (P04637 whole entry, looked up): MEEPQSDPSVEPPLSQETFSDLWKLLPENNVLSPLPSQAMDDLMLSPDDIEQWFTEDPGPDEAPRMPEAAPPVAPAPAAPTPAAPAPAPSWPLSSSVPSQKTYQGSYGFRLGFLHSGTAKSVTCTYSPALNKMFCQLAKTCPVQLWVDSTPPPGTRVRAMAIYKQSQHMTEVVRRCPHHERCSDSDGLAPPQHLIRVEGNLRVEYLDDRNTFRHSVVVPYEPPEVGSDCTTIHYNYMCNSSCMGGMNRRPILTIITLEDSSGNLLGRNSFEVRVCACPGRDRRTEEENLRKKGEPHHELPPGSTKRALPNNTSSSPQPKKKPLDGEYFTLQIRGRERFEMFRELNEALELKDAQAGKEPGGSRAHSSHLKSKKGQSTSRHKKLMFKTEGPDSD

Take `CNC(=O)CSP(=S)(OC)OC`: the compound was called inactive in assay [1], in assay [2], in assay [3], in assay [4], in assay [5] and in assay [6]. For the same compound, the compound was called inactive in assay [7], in assay [8], in [9], in assay [10], in assay [11] and in assay [12]. Besides, the compound was called inactive in [13] and in assay [14].
For the compound `Clc1ccccc1-c1nnc(-c2ccccc2Cl)nn1`, the result in assay [1], in assay [3], in assay [4], in assay [5], in assay [6] and in [7] was inactive. Further, the call in [8], in assay [9], in assay [10], in [11] and in [14] was inactive. The concentration at half-maximal activity (AC50) (as a rule, the midpoint of the concentration-response curve, whichever way the signal moves) was 50 µM (active) in assay [2], 50 µM (active) in assay [12] and 10.7 µM (active) in assay [13].
As to `N#CN`, the call in [1], in [2], in assay [3], in assay [4], in assay [5] and in assay [6] was inactive. The outcome in assay [7], in assay [8], in [9], in assay [10], in [11] and in [12] was inactive. Moreover, the outcome in assay [13], in [15], in assay [16] and in assay [14] was inactive.
Take `CC(C)(C)C(O)/C(=C\c1ccc(Cl)cc1Cl)n1cncn1` (centres undefined): the AC50 in assay [1] was 85.9 µM (active); in assay [2] it was 21 µM (active); in assay [3], 29.4 µM (active); in [5] it was 75.3 µM (active); in [8], 69 µM (active); in assay [11], 69.2 µM (active). Also, the AC50 in assay [13] was 69.2 µM (active); in assay [14], 72.9 µM (active). Also, the outcome in assay [4], in assay [6], in assay [7], in [9], in assay [10] and in assay [12] was inactive. The call in [17] was inactive.
As to `O=C(NC(=O)c1c(F)cccc1F)Nc1ccc(OC(F)(F)C(F)OC(F)(F)F)c(Cl)c1` (centres undefined), the compound was classed as inactive in assay [1], in assay [2], in [3], in assay [4], in [5] and in assay [6]. In addition, the compound was classed as inactive in [7], in assay [8], in assay [9], in assay [10], in assay [11] and in [13]. The compound was called inactive in assay [14]. Moreover, in assay [12], the AC50 was 6.25 µM (active).
Regarding `CCc1ccc(C(=O)NN(C(=O)c2cc(C)cc(C)c2)C(C)(C)C)cc1`, the compound was classed as inactive in assay [1], in [2], in assay [3], in [4], in [5] and in assay [6]. Also, the compound was classed as inactive in assay [7], in assay [8], in assay [9], in assay [10], in assay [11] and in assay [17]. Besides, the result in assay [15] was inactive. For the same compound, the AC50 is 21.5 µM (active) in assay [12], 12.3 µM (active) in assay [13] and 81.9 µM (active) in assay [14].

Values taken from PubChem BioAssay (EPA / NIEHS).
